Source: PubChem (National Center for Advancing Translational Sciences (NCATS))
The list is not random: actives were taken first. Their share in the collection is about 11%.
PNC assembly inh – perinucleolar compartment assembly inhibition. PC3M PTB-GFP, PNC prevalence imaging, 16 h; stronger effect = lower value. activity change (PNC), negative = inhibition, % at 10 µM. actives 3.1% (n = 140,000). AID 2417;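 active means readout at or below -70, meaning at least 70% loss of cells showing the perinucleolar compartment, a nuclear body marking cancer cells; inconclusive means readout between -30 and a set limit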;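 further: plate controls were DMSO wells for no effect and camptothecin positive control wells for full effect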
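Compounds are pinned in duplicate onto adhered PC3M cells stably expressing GFP-tagged PTB and incubated 16 h at 37 C. Cells are then fixed, nuclei stained with Hoechst, and PNC-positive cells counted.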
12-hLO inh – blocks human 12-lipoxygenase activity; AID 1452; Potency, µM (doses to about 57.1 µM), for the others: at the highest dose activity change, negative = inhibition, usual class: inhibitors; actives 0.12% (n = 150,000); purified 12-hLO, xylenol orange hydroperoxide absorbance; P18054; further: potency means the concentration at half of the fitted maximal effect; nearly all actives have a fitted effect of over 55% in size
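150 nM 12hLO, 25 mM Hepes pH 7.0 + 0.01% Triton X-100; cpd preinc 15 min RT; 40 uM arachidonic acid, 30 min RT; Fe-XO 30 min; A573/A405 ratio as read-out.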
IMPase Li cell – IMPase inhibition in cells with lithium potentiation | AID 1457 | actives 0.35% (n = 210,000) | CHO-M1 cells, IP1 TR-FRET (IP-One), carbachol + lithium | Potency, µM (top dose mostly 59.4 µM), for the others: at the highest dose activity, negative = IMPase inhibition, actives largely listed as inhibitors;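 further: IP1 builds up when IMPase is blocked and the TR-FRET signal falls; potency means the concentration at half of the fitted maximal effect; plate controls were basal vehicle for no effect and high inhibitor control for full effect; nearly all actives have a fitted effect of over 50% in size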
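Test compounds were applied to CHO-M1 cells previously cultured for 16–30 h at 2000 per well. A small lithium amount accompanied them; after 30 min at 37C, IP1 was quantified by TR-FRET.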
IMPase inh – membrane-permeable compound that blocks inositol monophosphatase | P97697 | CHO-M1 cells, IP1 accumulation, HTRF TR-FRET ratio | inhibition (IP1 accumulation), % at 46.1 µM | 120,000 tested, under 10 active | AID 901; active means well fitted curve in the direction sought with a large enough effect in the signal ratio, not every such curve was filed as active; inconclusive means small, poorly fitted or top-dose-only effect, or a change in a side signal; inactive means no such curve, though single readings can be large or run the other way; the % refers to the signal ratio;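 further: cells stimulated with carbachol in lithium chloride buffer; plate controls were DMSO basal wells for no effect and reference inhibitor wells for full effect; higher means more IMPase inhibition seen as more IP1 and lower FRET ratio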
Target sequence (P97697 whole entry, looked up): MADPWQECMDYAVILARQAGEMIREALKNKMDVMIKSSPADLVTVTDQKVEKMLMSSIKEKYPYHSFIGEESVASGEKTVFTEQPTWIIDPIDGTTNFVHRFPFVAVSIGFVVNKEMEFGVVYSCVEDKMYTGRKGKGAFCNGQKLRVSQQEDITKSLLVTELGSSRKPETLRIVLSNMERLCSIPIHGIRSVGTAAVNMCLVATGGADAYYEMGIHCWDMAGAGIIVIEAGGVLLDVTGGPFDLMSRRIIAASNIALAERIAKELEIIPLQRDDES
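Carbachol-driven Gq signalling in CHO-M1 cells (2000/well) generates IP1. Compounds that block IMPase raise IP1 and so reduce the FRET signal from Eu-anti-IP1 and d2-IP1 after a 10 min room-temperature lysis.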
HPGD inh – blocks human HPGD enzyme activity | P15428 | purified HPGD, NADH fluorescence kinetic, PGE2 substrate | Potency, µM, for inactives: top-dose activity change, negative = inhibition, actives largely listed as inhibitors | actives 4.3% (n = 150,000) | AID 894; active means well fitted inhibition curve with a large enough effect, not every such curve was filed as active; inconclusive means small, poorly fitted or top-dose-only effect, or another doubt; inactive means no such curve, though single readings can be large or run the other way; further: potency means the concentration at half of the fitted maximal effect
Target sequence (P15428 whole entry, looked up): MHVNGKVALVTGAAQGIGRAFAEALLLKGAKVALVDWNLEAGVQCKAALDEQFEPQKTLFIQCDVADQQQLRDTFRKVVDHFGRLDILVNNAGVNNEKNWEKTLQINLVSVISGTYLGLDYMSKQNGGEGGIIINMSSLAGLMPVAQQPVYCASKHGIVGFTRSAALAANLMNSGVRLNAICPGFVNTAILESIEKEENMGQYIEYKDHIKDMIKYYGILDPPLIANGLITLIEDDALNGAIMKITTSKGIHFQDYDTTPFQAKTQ
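NADH formation kinetics: reaction with 30 uM PGE2 and 1 mM NAD+ (final), 20 nM enzyme, Tris-HCl pH 8 with Tween 20, after 15 min compound preincubation at room temperature. Fluorescence change, last versus first of five reads.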
ALDH1A1 block – ALDH1A1 (human) enzyme inhibition; P00352; Purified ALDH1A1, NADH fluorescence, propionaldehyde substrate; Potency, µM (highest dose often 75.3 µM), for the others: at the highest dose activity, negative = inhibition, actives largely listed as inhibitors; actives 7.3% (n = 220,000); active means well fitted inhibition curve with a large enough effect, not every such curve was filed as active; inconclusive means small, poorly fitted or top-dose-only effect, or another doubt; inactive means no such curve, though single readings can be large or run the other way;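 further: potency means the concentration at half of the fitted maximal effect; plate controls were no enzyme wells and a reference inhibitor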
Starred values were filed as active, the others as inactive; ? = inconclusive; . = no result given; ! = not confirmed by another sample; [ ] = another dose, or the depositor's remark. Unless noted, the call rests on the fitted dose curve; in most records, active means well fitted curve in the direction sought with a large enough effect; inconclusive means small, poorly fitted or top-dose-only effect, or another doubt; inactive means no such curve, though single readings can be large; an effect the other way counts as inactive or inconclusive. Unless noted, on the % scale 0 is the no-effect control and ±100 the full control effect.

SMILES | PNC assembly inh | 12-hLO inh | IMPase Li cell | IMPase inh | HPGD inh | ALDH1A1 block
O=c1[nH]c(=S)n(Cc2ccco2)c(O)c1C=NCc1cccs1 | -16 | -13% | -1%[38.3 µM] | 6 | 25µM* | 7.9µM*
Cc1coc2c1CCC(C)C2 (centres undefined) | . | -5% | -5% | . | -5% | ?
COc1ccc(C=O)cc1 | . | -4% | -14% | . | 6% | 7.9µM*
CC[C@@H]1CN2CCc3cc(OC)c(OC)cc3[C@@H]2C[C@@H]1C[C@H]1NCCc2cc(OC)c(OC)cc21 | . | -6% | 6% | 12 | 0% | -6%
CCOC(=O)c1c(/N=C/c2c(O)n(-c3ccccc3F)c(=S)[nH]c2=O)sc2c1CCCC2 | ? | -12% | 26%[38.3 µM] | 3 | 22µM* | 1.3µM*
C1C[C@@H]2CN(CCCN3CCOCC3)[C@@H](C1)O2 | . | -4%[11.4 µM] | -5% | . | -4% | 11%[13.5 µM]
COC(=O)c1ccccc1OP1(=O)COc2ccccc2OC1 | 69 | 9% | 12%[38.3 µM] | -6 | -22% | 9%
NC(N)=NC(=O)c1nc(Cl)c(N)nc1N | -115* | -3% | -1% | -1 | ? | 1%
COc1ccc(N=Cc2c(O)n(-c3ccc(C)cc3)c(=O)[nH]c2=O)cc1 | . | . | -16% | . | . | ?
O=c1[nH]c(=O)n(Cc2ccco2)c(O)c1C=NCc1cccs1 | 3 | -19% | -14%[38.3 µM] | ? | -16% | ?
CN1C(=O)C(Cc2ccc3c(c2)OCO3)C(=O)N(C)C1=O | -12 | -12% | 22%[38.3 µM] | 10 | -15% | 24µM*
O=Cc1ccc2c(c1)OCO2 | . | 2% | -19% | . | -8% | ?
S=C1Nc2ccccc2Sc2ccccc21 | . | . | 21% | . | . | 10µM*
c1ccc(Nc2ccc(Nc3ccccc3)cc2)cc1 | . | 13µM* | 33% | . | -22% | ?
O=C(c1cc(-c2cccnc2)nc2ccc(Cl)cc12)N1CCC2(CC1)OCCO2 | 8 | -3% | -1%[38.3 µM] | -6 | -9% | 7.1µM*
O=C(CN1CCOCC1)c1ccc2cc[nH]c2c1 | 29 | -4% | -6% | ? | -25% | ?
O=c1c2ccccc2nc(N2CCCC2)n1-c1ccccc1 | 22 | -1% | -1%[38.3 µM] | 0 | -29% | ?
Cc1nn(CCC#N)c2c1P(=S)(N1CCCC1)OC(c1ccc(F)cc1)=N2 (centres undefined) | -2 | -13% | -6%[38.3 µM] | 2 | 20µM* | 7.1µM*
CSc1ncc(/C=C2/C(=O)NC(=O)N(C)C2=O)cn1 | 5 | -11% | 2%[38.3 µM] | -5 | -27% | -9%
CCCCC/C=C\C/C=C\C/C=C\C/C=C\CCCC(=O)NCC(=O)O | . | 3%[0.00818 µM] | 7% | 2 | 28µM*! | 5%
CCc1ccc(C(=O)NN(C(=O)c2cc(C)cc(C)c2)C(C)(C)C)cc1 | . | -1% | 22% | . | -7% | 3%
O=C(c1cc(-c2ccccc2)on1)N1CCC2(CC1)OCCO2 | . | . | 6% | . | . | 2%
CCOC(=O)c1ccc(N2C(=O)CC(N3CCC(O)(c4ccc(Cl)cc4)CC3)C2=O)cc1 (centres undefined) | 21 | -1% | 29%[38.3 µM] | 3 | -12% | 7.9µM*
O=c1[nH]c(=O)n(-c2ccc(Cl)cc2)c(O)c1C=Nc1ccc(S(=O)(=O)Nc2nccs2)cc1 | ? | 0% | -4% | . | 22µM* | ?
Nc1c(C(=O)Nc2ccc([As](=O)(O)O)cc2)cnc2nnnn12 | . | -1%[11.4 µM] | 2% | . | 0% | -4%[13.5 µM]
SMILES | PNC assembly inh | 12-hLO inh | IMPase Li cell | IMPase inh | HPGD inh | ALDH1A1 block
CCNCCC1(CC)C(=O)NC(=O)NC1=O | . | 5%[11.4 µM] | -3% | . | -3% | 4%[13.5 µM]
N#CC(C#N)=Cc1ccc(C=C(C#N)C#N)cc1 | . | . | . | . | . | 0.35µM*
COc1ccc(N/N=C/c2c(O)n(-c3ccc(C)c(C)c3)c(=O)[nH]c2=O)cc1 | 51 | -8% | 13% | . | ? | 1.6µM*
O=C1NC(=O)C(=Cc2coc3ccc(O)cc3c2=O)C(=O)N1 | . | . | . | . | . | 3.5µM*
COc1ccc(C(C)=O)cc1COc1ncnc2ccccc12 | . | . | 20% | . | . | 1.8µM*
CN1CC[C@@]2(C)c3cc(OC(=O)Nc4ccccc4)ccc3N(C)[C@@H]12 | . | . | -43% | . | . | 11µM*
